# The list is not random: actives were taken first. Their share in the collection is about 2.3%.
# M1 ag: human M1 muscarinic receptor agonism; P11229; CHO-K1 hM1, Fluo-8 calcium fluorescence, agonist mode; 0% DMSO, 100% acetylcholine EC100; activation, % at 3 µM; 360,000 compounds, 0.33% hits;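 active = activation above the run's mean compound activation plus 3 SD, cut at about 16% in these data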;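 note: peak over basal fluorescence ratio within a 140 s kinetic read after compound addition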
# Target sequence (P11229 whole entry, looked up): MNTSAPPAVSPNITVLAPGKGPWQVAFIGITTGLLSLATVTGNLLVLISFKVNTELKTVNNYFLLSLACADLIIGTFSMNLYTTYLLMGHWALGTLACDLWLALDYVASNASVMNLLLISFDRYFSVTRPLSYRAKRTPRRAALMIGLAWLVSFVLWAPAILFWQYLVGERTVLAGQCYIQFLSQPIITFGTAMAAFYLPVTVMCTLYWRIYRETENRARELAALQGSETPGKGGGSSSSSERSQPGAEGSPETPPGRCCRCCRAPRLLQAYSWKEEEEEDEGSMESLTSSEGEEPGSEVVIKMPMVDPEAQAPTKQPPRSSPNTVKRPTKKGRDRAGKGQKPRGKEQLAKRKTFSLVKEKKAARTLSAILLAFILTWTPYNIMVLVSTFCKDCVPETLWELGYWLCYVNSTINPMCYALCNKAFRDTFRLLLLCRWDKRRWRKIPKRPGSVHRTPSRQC
# M1 ag parental: M1 agonist counterscreen hit in parental CHO-K1 cells; activation, % at 3 µM; Fluo-8 calcium fluorescence; scaled to maximal ATP response, vehicle zero; 360,000 compounds, 0.48% hits; in the data active = activation above about 15%;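 note: untransfected CHO-K1 host cells lacking M1 receptor as counterscreen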
# CHRM1 PAM: positive allosteric modulators of human M1 muscarinic receptor. P11229. CHO-K1 hM1, Fluo-8 calcium fluorescence, ACh EC20; 0% = ACh EC20, 100% = maximal ACh. activation, % at 3 µM. 360,000 compounds, 0.088% hits; in the data active = activation above about 19%, passing the limit was not always enough
# CHO-K1 Ca antag: M1 antagonist counterscreen hit in parental CHO-K1 cells. AID 602250. inhibition, % at 3 µM. ATP-induced calcium, Fluo-8 fluorescence. 360,000 compounds, 0.6% hits;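 active = inhibition above a per-plate cutoff, the plate's mean sample inhibition plus 3 SD, cut at about 24% in these data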;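 note: 0% = DMSO plus EC80 ATP and 100% = DMSO alone without ATP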
# M1 antag: antagonists of human M1 muscarinic receptor. 360,000 compounds, 1.3% hits. AID 588852. inhibition, % at 3 µM. CHO-K1 hM1, Fluo-8 calcium fluorescence, ACh EC80 antagonist;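 active = percent inhibition above its own plate's cutoff, namely the mean of that plate's compound wells plus 3 SD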;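 note: peak over basal fluorescence ratio during 140 s after agonist addition; 0% = ACh EC80 plus DMSO and 100% = DMSO alone without agonist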
# M1 PAM parental: counter-screen for M1 PAMs: effect in parental CHO-K1 cells. activation, % at 3 µM. AID 602247. ATP EC20, Fluo-8 calcium fluorescence; 0% at ATP EC20, 100% at ATP max. 360,000 compounds, 0.02% hits;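 active = activation above the run cutoff, the mean activation of all test compounds plus 3 SD, cut at about 40% in these data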;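 note: peak over basal fluorescence ratio in a 140 s read after ATP addition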
# Starred values were filed as active, the others as inactive.
SMILES,M1 ag,M1 ag parental,CHRM1 PAM,CHO-K1 Ca antag,M1 antag,M1 PAM parental
O=C(COc1ccc(-n2cnnn2)cc1)Nc1ccc(F)c(F)c1,2,1,4,-9,-8,5
O=[N+]([O-])c1ccc(Oc2ccc(S(=O)(=O)Nc3ccccc3)cc2)cc1,19*,19*,-17,29*,42*,-6
CCOC(=O)C1=CCN(S(=O)(=O)c2ccc(F)cc2)C1c1cccc(F)c1 (centres undefined),-4,2,0,27*,7,-7
CCCN1C(=O)S/C(=C/c2ccc(N3CCOCC3)o2)C1=O,18*,8,-4,3,7,15
Cc1ccc(CC(CC(=O)O)C(=O)NCc2ccccc2)cc1 (centres undefined),-4,1,4,-3,0,13
CC(C)c1ccc(-n2c(-c3ccccc3)c[n+]3c2CCc2ccccc2-3)cc1,-13,11,-21,32*,26,1
CSc1nnc(SCC#N)s1,-2,1,4,-15,-7,21
CC(C)(C)OC(=O)N[C@@H](C(=O)OC(C)(C)C)c1ccc2c(c1)OCO2,-9,-1,-6,3,-3,-8
COc1ccc(NC(=O)CSCC(=O)N2c3ccccc3CCc3ccccc32)cc1,-10,19*,7,4,-7,17
COc1ccc2c(c1OC)C(=O)N1c3ccccc3C(=O)N(c3ccccc3)C21 (centres undefined),1,7,-5,23,32*,4
Cc1ccc(Cn2nnc(C(=O)Nc3cccc(C)c3C)c2N)cc1,39*,13,-7,14,18,3
Nc1nc2c(s1)CCc1ccccc1-2,-7,-1,2,12,-4,-12
C[N+]1(C)CCC(OC(=O)C(O)(c2ccccc2)C2CCCC2)C1 (centres undefined),-9,1,-25,-9,97*,11
COc1cc(NC(=O)Nc2cccc([N+](=O)[O-])c2)cc(OC)c1,2,15*,-13,10,9,-7
COc1ccc(-n2nnnc2C(c2cccc3ccccc23)N2CCN(C/C=C/c3ccccc3)CC2)cc1 (centres undefined),-2,0,-15,14,3,-10
CN1CCN(C(=O)/C(=C/c2ccccc2F)NC(=O)c2ccccc2)CC1,0,0,13,8,-12,5
Cc1nn(C)c(C(=O)N/N=C/c2ccccc2)c1[N+](=O)[O-],-6,0,-23,23,21*,-6
CSc1nc(S(=O)(=O)c2ccccc2)c(Cl)s1,-9,0,1,-10,-8,9
CCCCc1nc2cc(C(=O)NCc3ccccn3)ccc2o1,0,0,0,4,8,-21
COc1ccc(C)cc1N/C(N)=N/c1nc(C)cc(C)n1,-11,3,7,-11,-8,24
Cc1cc(=O)oc2cc(OCC(=O)Nc3ccc(N4CCC(C)CC4)cc3)ccc12,-5,0,-2,-1,1,-11
N#CCCN1CCN(C(=S)c2ccc(-c3cc(Cl)ccc3Cl)o2)CC1,-3,0,-9,-2,30*,12
O=C(NN1CCCCC1)NN1CCCCC1,-4,0,9,-9,-6,2
COc1ccc(NC(=O)CSCC(=O)N(C)Cc2cccc(OC)c2OC)cc1,1,0,1,26*,-15,-33
COc1cc([N+](=O)[O-])cc(/C=C2/SC(=S)N(Cc3ccccc3)C2=O)c1O,38*,37*,-14,40*,51*,-6
SMILES,M1 ag,M1 ag parental,CHRM1 PAM,CHO-K1 Ca antag,M1 antag,M1 PAM parental
Cc1ccc(S(=O)(=O)NC(=O)C2(C)CCN2C(=O)C2CCCCC2)nc1 (centres undefined),8,-1,23,28*,-7,-6
CCOc1ccc2[nH]c(=O)c(C(c3nnnn3C3CCCCC3)N3CCN(C)CC3)cc2c1 (centres undefined),-5,0,-3,6,15,-5
CN(C)CCNC(=S)Nc1ccc(Cl)cc1,-5,0,25*,3,14,2
COc1cc(/C=N/n2c(=S)[nH]nc(C)c2=O)cc([N+](=O)[O-])c1O,-5,5,-8,25*,16,-6
COc1cccc(/C=N/NC(=O)c2cc(-c3ccccn3)nc3ccccc23)c1O,-5,4,-11,-16,37*,4
CCOC(=O)c1sc(NC(=O)c2cccs2)cc1C,-4,4,8,12,-16,7
CC1=CC2=C(C=O)C(=O)C(C)(O)C(O)C2=CO1 (centres undefined),-2,0,15,-14,-17,16
O=C(CN1C(=O)CC(c2ccco2)Sc2ccccc21)Nc1ccc2c(c1)OCCO2 (centres undefined),-8,5,-22,0,38*,-8
CC(NC(=O)CN1CCCC1)C12CC3CC(CC(C3)C1)C2 (centres undefined),-4,0,9,1,3,-6
COc1ccc(NC(=O)C2(c3ccccc3)CCCC2)cc1,-12,0,2,-10,-8,16
Cc1ccc(/C=C(\NC(=O)c2ccccc2)C(=O)NCCN2CCOCC2)o1,-3,-1,2,24*,-12,-13
Oc1ccccc1C1=NC(c2ccccc2)NC(c2ccccc2)C1 (centres undefined),-3,0,-9,26*,15,-16
CCCCCCCCC[n+]1cccc2c3ccccc3ccc21,-1,3,-22,20,95*,2
O=C(COc1ccc(Br)cc1CO)Nc1ccc(S(=O)(=O)N2CCCC2)cc1,-3,4,-26,5,58*,-23
Cc1ccccc1-c1nnn(CC(=O)Nc2ccc3c(c2)OCCO3)n1,-2,1,-1,-6,10,4
Cc1ccc(NC(=O)CN2CCN(S(=O)(=O)c3ccc4c(c3)OCCO4)CC2)c(C)c1,-3,-1,-1,-1,0,-18
COc1ccc(NC(=O)N(C)C[C@H]2Oc3ncc(Br)cc3C(=O)N([C@H](C)CO)C[C@@H]2C)cc1,-3,0,5,-13,-15,15

# Assay outcomes (PubChem)
